Values joined by “and” are separate entries in the source; they are usually repeats but may differ in a detail not shown here. Identical values can stand only once. The panel holds about 83,000 compounds, 20% with a hit somewhere; the sample as a whole holds those more often.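 Percent growth is the endpoint: 0 to 100 indicates growth inhibition (40 means 60% inhibition), 0 means no net growth, and negative values indicate cell death.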 Active and inactive are the calls of the source. The calls were made as follows: active = growth percent below 10; inactive = the rest.
System: OVCAR-4 ovarian
Assay: NCI-60 one-dose screen, 48 h (100 = growth as untreated, 0 = no growth, -100 = all killed)
Conditions: 1 µM

SMILES	growth
CC/C(=C(\c1ccc(O)cc1)c1ccc(OCCN(C)C(=O)COCCNC(=O)Cc2ccc3c(c2)CN([C@@H]2CCC(=O)NC2=O)C3=O)cc1)c1ccccc1	91.3% (inactive)
CC/C(=C(\c1ccc(O)cc1)c1ccc(OCCN(C)C(=O)CCOCCNC(=O)c2ccc3c(c2)CN([C@@H]2CCC(=O)NC2=O)C3=O)cc1)c1ccccc1	109% (inactive)
CC/C(=C(/c1ccc(O)cc1)c1ccc(OCCN(C)C(=O)CCOCCNC(=O)Cc2ccc3c(c2)CN([C@@H]2CCC(=O)NC2=O)C3=O)cc1)c1ccccc1	102% (inactive)
CC/C(=C(/c1ccc(O)cc1)c1ccc(OCCN(C)C(=O)COCCOCCNC(=O)c2ccc3c(c2)CN([C@@H]2CCC(=O)NC2=O)C3=O)cc1)c1ccccc1	103% (inactive)
CC/C(=C(\c1ccc(O)cc1)c1ccc(OCCNC)cc1)c1ccccc1	111% (inactive)
CC/C(=C(/c1ccc(O)cc1)c1ccc(OCCN(C)C(=O)COCCOCCNC(=O)Cc2ccc3c(c2)CN([C@@H]2CCC(=O)NC2=O)C3=O)cc1)c1ccccc1	101% (inactive)

Same assay, conditions: 10 µM

SMILES	growth
CC/C(=C(\c1ccc(O)cc1)c1ccc(OCCN(C)C(=O)COCCNC(=O)Cc2ccc3c(c2)CN([C@@H]2CCC(=O)NC2=O)C3=O)cc1)c1ccccc1	38.7% (inactive)
CC/C(=C(\c1ccc(O)cc1)c1ccc(OCCN(C)C(=O)CCOCCNC(=O)c2ccc3c(c2)CN([C@@H]2CCC(=O)NC2=O)C3=O)cc1)c1ccccc1	96.1% (inactive)
CC/C(=C(/c1ccc(O)cc1)c1ccc(OCCN(C)C(=O)CCOCCNC(=O)Cc2ccc3c(c2)CN([C@@H]2CCC(=O)NC2=O)C3=O)cc1)c1ccccc1	75.7% (inactive)
CC/C(=C(/c1ccc(O)cc1)c1ccc(OCCN(C)C(=O)COCCOCCNC(=O)c2ccc3c(c2)CN([C@@H]2CCC(=O)NC2=O)C3=O)cc1)c1ccccc1	93% (inactive)
CC/C(=C(\c1ccc(O)cc1)c1ccc(OCCNC)cc1)c1ccccc1	88.7% (inactive)
CC/C(=C(/c1ccc(O)cc1)c1ccc(OCCN(C)C(=O)COCCOCCNC(=O)Cc2ccc3c(c2)CN([C@@H]2CCC(=O)NC2=O)C3=O)cc1)c1ccccc1	59.2% (inactive)

Same assay, conditions: 10 µM unless noted

SMILES	growth
N#CC1=C(c2cccs2)Nc2c(c(-c3ccccc3)nn2-c2ccccc2)C12C(=O)Nc1ccccc12 (centres undefined)	29.2% (inactive)
O=C1CC(c2ccc(I)cc2)OC2C=Cc3ccccc3C12 (centres undefined)	96.7% (inactive)
COc1ccc([C@H]2C(C(=O)c3ccc(Cl)cc3)C3(N[C@@H]2c2ccccc2)C(=O)Nc2ccccc23)cc1 (some centres undefined)	31.1% (inactive)
COc1ccc2c(c1)N=c1c-2cc2c(O)[nH]c(=S)n2c1=O	86.9% (inactive)
Cc1cc(N=C(N)c2ccccc2)ccc1OCCCCCCCCn1ccnc1	37.5% (inactive)
CS(=O)(=O)Nc1cc(-c2ccc3ncnc(N4CCc5cc(F)c(Cl)cc54)c3c2)cnc1Cl	10.6% (inactive)
COc1cc(NC(=O)C(C)C)ccc1C(=O)NC(=S)Nc1ccc(S(N)(=O)=O)cc1	98.5% (inactive)
CC1=C(C(=O)OC(C)C)C(c2ccc(O)cc2)NC(=O)N1 (centres undefined)	100% (inactive)
COc1cccc(/C=C/c2nc3ccccc3c(=O)n2CC(=O)Nc2ccccc2)c1	-1.67% (active)
COC(=O)c1c(C(=O)OC)c2ccc3c4ccccc4ccc3n2c1C(=O)OC	100% (inactive)
CCCCCCCCc1cccc(CC(=O)Nc2ccc(C)cc2C(=O)O)c1	86.1% [25 µM] (inactive)
O=C(c1cc2cc(OCCCN3CCC3)ccc2[nH]1)N1C[C@@H](CCl)c2c1cc(OCc1ccccc1)c1ccccc21	-57.7% (active)
CC(C)(C)OC(=O)N1CCC2(CC1)Oc1ccccc1[C@H]1CC(c3ccc(Br)cc3)=NN12	65% (inactive)
COc1ccc(NC2=C(I)C(=O)C(C)=C(C)C2=O)cc1	-84.6% (active)
CC[C@]12C=CCN3CC[C@@]4(c5ccc(OC)cc5N(C)[C@H]4[C@@](O)(C(=O)OC)[C@@H]1OC(=O)CCCC[P+](c1ccc(F)cc1)(c1ccc(F)cc1)c1ccc(F)cc1)[C@@H]32	33.1% (inactive)
FC(F)(F)c1cc2c(Cl)ncnc2n1CCN1CCCCC1	13.5% (inactive)

SMILES	growth
O=C(CSc1nnc(-c2ccc(-c3nc4ccc(Cl)cc4[nH]3)cc2)o1)Nc1ccccc1	37.9% (inactive)
Cc1cccc(NCC(=O)N2CCN(c3ncnc4c3cnn4-c3ccccc3)CC2)c1	51.6% (inactive)
CS(=O)(=O)c1ccc(-n2nc(C(=O)NCc3ccccc3)cc2-c2ccc(Cl)cc2)cc1	71% (inactive)
CS(=O)(=O)Nc1cccc(-n2c(COc3ccc(OC(F)(F)F)cc3)nc3ccccc32)c1	84.9% (inactive) and 104% (inactive)
O=C(CSc1nc2sc3c(c2c(=O)n1-c1ccc(Cl)cc1)CCCC3)NNC(=O)c1ccc(Br)cc1	64% (inactive)
O=C(c1ccc(Cl)cc1)C1[C@H](c2ccccc2Cl)[C@@H](c2ccccc2)NC12C(=O)Nc1ccccc12 (some centres undefined)	2.24% (active)
O=C1NC(=NC23CC4CC(CC(C4)C2)C3)N/C1=C\c1ccc2ncccc2c1	-14.4% (active)
N#CC1=C(c2ccco2)Nc2c(c(-c3ccccc3)nn2-c2ccccc2)C12C(=O)Nc1ccc(Cl)cc12 (centres undefined)	9.94% (active)
O=C(c1ccc(O)cc1)C1[C@H](c2ccccc2Br)[C@@H](c2ccccc2)NC12C(=O)Nc1ccccc12 (some centres undefined)	48.3% (inactive)
c1ccc(CSc2nnc(-c3ccc4nc(-c5ccccc5)[nH]c4c3)o2)cc1	-43.7% (active)
O=C(CSc1nnc(-c2ccc(-c3nc4ccccc4[nH]3)cc2)o1)Nc1ccccc1	94% (inactive)
CCCCCCCCCCCCCCCCCC(=O)Nc1ccc(OC)cc1	113% (inactive)
Nc1nn2c(-c3cc4ccccc4oc3=O)ccnc2c1N=Nc1ccccc1	96.6% (inactive)
O=C1NC(=S)/C(=C/c2cn(-c3ccccc3)nc2-c2ccccc2)S1	25.4% (inactive)
CC(Nc1ncnc2ccc(-c3ccc4oc(N)nc4c3)cc12)c1ccccc1 (centres undefined)	-85.8% (active)
O=C(N/N=C/c1ccsc1)c1[nH]c2ccc(Br)cc2c1-c1ccccc1	-30.8% (active)

Source: PubChem BioAssay (NCI)
